PubChem BioAssay (Tox21)
Values joined by “and” are separate entries in the source; they are usually repeats but may differ in a detail not shown here. Identical values can stand only once. Records with an inconclusive call do not appear. The source holds several records for some structures; these can differ, active in one and inactive in another. Active and inactive are the calls of the source. Unless noted, calls come from the whole dose curve; as a rule, active = well fitted curve in the direction sought with a large enough effect in the repeat runs; inconclusive = weak or mixed curves; inactive = no such curve, though single readings can be large; an effect the other way counts as inactive or inconclusive.

Tests used:
[1] = qHTS assay to identify small molecule agonists of H2AX - cell viability counter screen (AID 1224847; calls by dose curve;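 note: wild-type CHO-K1 cells; top concentration of the series differs between compounds; nearly all actives have a fitted effect of over 30% in size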)
Summary of the method: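 CHO-K1 wt, 1000 cells/well, o/n 37C; cpds 15 conc, 3 h 37C, 0.76% DMSO; CellTiter-Glo, 30 min RT, luminescence.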

[2] = qHTS assay to identify small molecule antagonists of the estrogen related receptor (ERR) signaling pathway from Tox21 library (AID 1224848); note: nearly all actives have a fitted effect of over 50% in size; note: potency is the fitted concentration of half-maximal effect
Summary of the method: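 ERR cell line, 2,000 cells/well. 6 h settle, then compound (DMSO) added; 18 h at 37 C; ONE-Glo luminescence after 30 min RT.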

[3] = qHTS assay to identify small molecule agonists of the estrogen related receptor (ERR) signaling pathway from Tox21 library (AID 1224849; calls by dose curve; note: nearly all actives have a fitted effect of over 15% in size); details: ERR reporter cell line, ONE-Glo luciferase, 18 h
Summary of the method: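 Cells carrying the ERR reporter were plated and allowed to settle for 6 h, exposed to library compounds for 18 h at 37 C, then lysed with ONE-Glo and luminescence measured.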

[4] = qHTS RealTime-Glo MT Cell Viability Assay in HepG2 cells - 24 hour (AID 1224867); note: nearly all actives have a fitted effect of over 50% in size
Summary of the method: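 Viability was tracked continuously by NanoLuc luminescence from prosubstrate reduced by living HepG2 cells, at successive time points over 40 h of compound exposure. Cells with reagent were preincubated 5 h at 37 °C before compound addition.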

[5] = qHTS RealTime-Glo MT Cell Viability Assay in HEK293 cells - 32 hour (AID 1224868); note: top concentration of the series differs between compounds; nearly all actives have a fitted effect of over 50% in size
Summary of the method: (§1)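 Viability tracked continuously by luminescence as live cells reduce a prosubstrate for NanoLuc; HEK293 cells preincubated 5 h, compound-treated at 37 C, and read at 0, 8, 16, 24, 32 and 40 h.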

[6] = A CellTox Green Cytotoxicity Assay to monitor cytotoxicity in HEK293 cells - 0 hour (AID 1224869); note: nearly all actives have a fitted effect of over 50% in size; note: potency is the fitted concentration of half-maximal effect
Summary of the method: (§2)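 Cells (HEK293, 600/well) and dye reagent are dispensed together. After 5 h at 37 C, 23 nL compound is pinned in. Plates stay at 37 C for 40 h with fluorescence read at 0h, 8h, 16h, 24h, 32h and 40h.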

[7] = qHTS RealTime-Glo MT Cell Viability Assay in HepG2 cells - 40 hour (AID 1224870); note: nearly all actives have a fitted effect of over 50% in size
Summary of the method: (§3)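 Real-time viability: cells seeded at 600 per well together with NanoLuc and cell-permeant prosubstrate, compounds added after 5 h incubation. Luminescence tracked at 0, 8, 16, 24, 32 and 40 h of exposure.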

[8] = A CellTox Green Cytotoxicity Assay to monitor cytotoxicity in HEK293 cells - 40 hour (AID 1224871); note: nearly all actives have a fitted effect of over 45% in size; note: potency is the fitted concentration of half-maximal effect
Summary of the method: as §2

[9] = qHTS RealTime-Glo MT Cell Viability Assay in HEK293 cells - 16 hour (AID 1224872)
Summary of the method: as §1

[10] = qHTS RealTime-Glo MT Cell Viability Assay in HepG2 cells - 8 hour (AID 1224873); note: nearly all actives have a fitted effect of over 55% in size
Summary of the method: as §3
% is set by controls: 0 for no effect and ±100 for the full control effect.

CCCCOC(=O)c1ccccc1C(=O)OCCCC
inactive: Potency [1] | Potency [2] | activity change, positive = activation ([3]; at 92.4 µM (top of the series)) -4.86% and -5.73% | outcome [4] | Potency [5] | Potency [6] | outcome [7] | Potency [8] | outcome [9] | outcome [10]

CC1OC(C)OC(C)O1 (stereo unspecified)
inactive: Potency [1] | Potency [2] | activity change, positive = activation ([3]; at 42.5 µM (top of the series)) 4.56% | activity change, positive = activation ([3]; at 92.4 µM (top of the series)) 4.37% | outcome [4] | Potency [5] | Potency [6] | outcome [7] | Potency [8] | outcome [9] | outcome [10]

Cc1ccc(N)cc1N
inactive: Potency [1] | Potency [2] | outcome [4] | Potency [6] | outcome [7] | Potency [8] | outcome [9] | outcome [10]
active: activity change, positive = activation ([3]; at 92.4 µM (top of the series)) 49%

CN(C)CCO
inactive: Potency [1] | Potency [2] | activity change, positive = activation ([3]; at 92.4 µM (top of the series)) 0.0173% and 5.21% | outcome [4] | Potency [5] | Potency [6] | outcome [7] | Potency [8] | outcome [9] | outcome [10]

COC(=O)c1ccccc1N
inactive: Potency [1] | Potency [2] | activity change, positive = activation ([3]; at 92.4 µM (top of the series)) 4.73% and 5.15% | outcome [4] | Potency [5] | Potency [6] | outcome [7] | Potency [8] | outcome [9] | outcome [10]

CN(N=O)c1ccccc1
inactive: Potency [1] | Potency [2] | activity change, positive = activation ([3]; at 92.4 µM (top of the series)) 0% and 7.25% | outcome [4] | Potency [5] | Potency [6] | outcome [7] | Potency [8] | outcome [9] | outcome [10]

CCC[CH2][Sn]([Cl])([Cl])[Cl]
inactive: Potency [1] | Potency [2] | activity change, positive = activation ([3]; at 92.4 µM (top of the series)) 3.29% and -6.08% | outcome [4] | Potency [5] | Potency [6] | outcome [7] | Potency [8] | outcome [9] | outcome [10]

CCC(C)(CC)c1cc(NC(=O)c2c(OC)cccc2OC)on1
inactive: Potency [1] | activity change, positive = activation ([3]; at 92.4 µM (top of the series)) -45.6% and -38.5% | outcome [4] | Potency [5] | Potency [6] | outcome [7] | Potency [8] | outcome [9] | outcome [10]
active: Potency [2] 54.6 µM and 46.7 µM

ClCCBr
inactive: Potency [1] | Potency [2] | activity change, positive = activation ([3]; at 92.4 µM (top of the series)) 3.01% and -0.293% | outcome [4] | Potency [5] | Potency [6] | outcome [7] | Potency [8] | outcome [9] | outcome [10]

Nc1ccc(Oc2ccc(N)cc2)cc1
inactive: Potency [1] | Potency [2] | activity change, positive = activation ([3]; at 92.4 µM (top of the series)) -8.13% and -18.8% | outcome [4] | Potency [5] | Potency [6] | outcome [7] | Potency [8] | outcome [9] | outcome [10]

CC(C#N)CCC#N (stereo unspecified)
inactive: Potency [1] | Potency [2] | activity change, positive = activation ([3]; at 92.4 µM (top of the series)) 5.4% and 2.56% | outcome [4] | Potency [5] | Potency [6] | outcome [7] | Potency [8] | outcome [9] | outcome [10]

CC(C)OC(=O)Nc1ccccc1
inactive: Potency [1] | Potency [2] | activity change, positive = activation ([3]; at 92.4 µM (top of the series)) 8.94% and -18.7% | outcome [4] | Potency [5] | Potency [6] | outcome [7] | Potency [8] | outcome [9] | outcome [10]

CCc1cccc(C)c1N(C(=O)CCl)C(C)COC (stereo unspecified)
active: Potency [2] 51.3 µM and 54.5 µM
inactive: Potency [1] | activity change, positive = activation ([3]; at 92.4 µM (top of the series)) -45.5% and -42% | outcome [4] | Potency [5] | Potency [6] | outcome [7] | Potency [8] | outcome [9] | outcome [10]

CN1C(=O)CN=C(c2ccccc2)c2cc(Cl)ccc21
inactive: Potency [1] | Potency [2] | activity change, positive = activation ([3]; at 42.5 µM (top of the series)) 8.92% | activity change, positive = activation ([3]; at 92.4 µM (top of the series)) -13.2% | outcome [4] | Potency [5] | Potency [6] | outcome [7] | Potency [8] | outcome [9] | outcome [10]

O=C1CCCN1
inactive: Potency [1] | outcome [4] | Potency [5] | Potency [6] | outcome [7] | Potency [8] | outcome [9] | outcome [10]

O=Cc1cccc(Oc2ccccc2)c1
inactive: Potency [1] | outcome [4] | Potency [5] | Potency [6] | outcome [7] | Potency [8] | outcome [9] | outcome [10]

c1cc2c3c(cccc3c1)CC2
inactive and 43.6 µM (active): Potency [8]
inactive: Potency [1] | outcome [4] | Potency [5] | Potency [6] | outcome [7] | outcome [9] | outcome [10]

CC1C=[C-]C=C1.[C-]#[O+].[C-]#[O+].[C-]#[O+].[Mn]
inactive: Potency [1] | outcome [4] | Potency [5] | Potency [6] | outcome [7] | Potency [8] | outcome [9] | outcome [10]

O=[N+]([O-])c1ccc([As](=O)(O)O)cc1
inactive: Potency [1] | outcome [4] | Potency [5] | Potency [6] | outcome [7] | Potency [8] | outcome [9] | outcome [10]

ClCc1cccnc1
inactive: Potency [1] | outcome [4] | Potency [5] | Potency [6] | outcome [7] | Potency [8] | outcome [9] | outcome [10]

CCCN(CCC)N=O
inactive: Potency [1] | outcome [4] | Potency [5] | Potency [6] | outcome [7] | Potency [8] | outcome [9] | outcome [10]

C=CCO
inactive: Potency [1] | outcome [4] | Potency [5] | outcome [7] | outcome [9] | outcome [10]
inactive and 43.6 µM (active): Potency [6]
inactive and 34.7 µM (active): Potency [8]

[N-]=[N+]=[N-]
inactive: Potency [1] | outcome [4] | Potency [5] | Potency [6] | outcome [7] | Potency [8] | outcome [9] | outcome [10]

OCCN(CCO)CCO
inactive: Potency [1] | outcome [4] | Potency [5] | Potency [6] | outcome [7] | Potency [8] | outcome [9] | outcome [10]
